Compound activity as filed in PubChem BioAssay.
Compounds with a hit are over-represented: about 6.5% of the library has one in this group of screens.
Lassa entry inh: Lassa virus entry inhibition. Lassa virus pseudotype entry inhibition, cell reporter. Potency, µM (highest dose often 37.9 µM), most hits filed as inhibitors. actives 1.2% (n = 300,000); calls by dose curve; tested in HEK293 cells; note: nearly all actives have a fitted effect of over 50% in size
Vaccinia Venus: inhibitors of vaccinia virus (Venus reporter). AID 720580. Potency, µM (top dose mostly 36.5 µM), usual class: inhibitors. actives 0.46% (n = 330,000). Vaccinia virus Venus reporter expression, fluorescence; calls by dose curve; tested in A549 cells; note: nearly all actives have a fitted effect of over 30% in size
HCMV inh: inhibitors of human cytomegalovirus; HFF cells, HCMV-luciferase reporter, 72 h; active compounds read low; activity change, negative = inhibition, % at 57.5 µM; actives 4.5% (n = 410,000); in the data active = activity change below about -60%; inconclusive = no clear call, values can overlap the other calls; inactive = above about -39%
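Luciferase read-out from HCMV-luciferase-infected HFFs (MOI 1 PFU/cell) 72 h post infection at 37C; compounds added after 16 h cell attachment; activity normalized between buffer-only basal and Salinomycin (10uM) inhibitor controls.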
VACV mCherry inh: inhibitors of vaccinia virus infection (mCherry reporter signal); actives 0.63% (n = 310,000); Vaccinia virus mCherry reporter infection, fluorescence; Potency, µM (series often up to 36.5 µM), most hits filed as inhibitors; calls by dose curve; tested in A549 cells; note: nearly all actives have a fitted effect of over 35% in size
Marburg entry inh: inhibitors of Marburg virus binding or cell entry. Marburg virus pseudotyped entry inhibition, cell reporter. Potency, µM (titrated, usually from 37.8 µM), usual class: inhibitors. actives 1.8% (n = 300,000); calls by dose curve; tested in HEK293 cells
FMDV antiviral: blocks foot and mouth disease virus | actives 1.2% (n = 410,000) | Potency, µM (titrated, usually from 57.9 µM), actives largely listed as inhibitors | FMDV antiviral cell-based qHTS; calls by dose curve; tested in HEK293T cells; note: read-out not given here; nearly all actives have a fitted effect of over 45% in size
A number is an active result; n = inactive; u = inconclusive; x = not tested or not shown; + = active, no number.

SMILES | Lassa entry inh | Vaccinia Venus | HCMV inh | VACV mCherry inh | Marburg entry inh | FMDV antiviral
CCN(CC)Cc1c(C(=O)N/N=C/c2ccco2)nnn1-c1nonc1N | x | x | n | x | x | n
COC(=O)[C@@]1(Cc2ccc(F)cc2)[C@H]2c3cc(C(=O)N(C)C)n(CCF)c3C[C@H]2CN1C(=O)c1ccccc1 | x | n | n | n | x | n
COc1ccccc1NC(=O)C1=C(C)Nc2nc(SCc3ccccc3Cl)nn2C1c1ccncc1 (stereo unspecified) | n | n | n | n | u | n
Cc1ccc(S(=O)(=O)Nc2ccc3nc(C)sc3c2)cc1 | u | u | x | x | u | n
CCn1c(/C=C/c2ccccc2)nc2ccccc2c1=O | x | x | -61 | x | x | n
CC1=Nc2cc(C(=O)NCCCOC(C)C)ccc2Sc2ccccc21 | u | n | + | n | u | n
Cc1oc(-c2ccccc2F)nc1CS(=O)CC(=O)NC1CCCC1 (stereo unspecified) | n | n | n | n | n | n
O=C(NCC1CCCCC1)C1(CC2CC(c3cccc(Br)c3)=NO2)CCNCC1 (stereo unspecified) | x | 10µM | n | 11.2µM | x | n
Cc1ccc(-c2nnc(N3CCN(c4ccccn4)CC3)c3ccccc23)cc1 | u | 18µM | n | 11µM | u | 22µM
Cc1ccc(C)c(NC(=O)c2cc(-c3cc(C)c(C)cc3O)n[nH]2)c1 | x | x | -77.7 | x | x | n
Cc1cc(C)nc(Nc2nc(C(N)Cc3ccccc3)cs2)n1 (stereo unspecified) | x | u | -73 | n | x | n
CCc1nn(CC(=O)NCCN2CCN(C)CC2)c(=O)c2cc3occc3n12 | n | u | -104 | x | n | n
CCOc1ccccc1CNC(=O)c1cc2cc(S(=O)(=O)N3CCCCC3)ccc2n1C | u | n | n | n | x | n
Cc1cccc(Nc2nnc(SC3CCOC3=O)s2)c1C (stereo unspecified) | n | n | -81 | n | u | n
O=C1NC(c2cccc3ccccc23)Nc2ccc(Cl)cc21 (stereo unspecified) | u | 11.2µM | -72.9 | u | u | n
CCn1nc(C)cc1C(=O)NCC1CCC2(CCN(Cc3ccccc3F)CC2)O1 (stereo unspecified) | x | n | x | n | x | n
O=C1[C@H](Cc2ccccc2)NC/C=C\C[C@@H](c2ccc(Cl)cc2)N1Cc1ccccc1 | x | n | x | n | x | x
COc1ccc(-c2cc(-c3cc(C)ccc3O)[nH]n2)cc1 | u | u | n | 8.91µM | u | n
COc1cccc(NC(=O)NNC(=O)CN2C(=O)COc3ccccc32)c1 | n | n | n | u | n | n
COc1ccc(NC(=O)CNC(=O)c2ccco2)cc1 | u | n | n | n | n | n
Cc1cc(C)nc(NC(=O)Nc2ccc(F)cc2F)n1 | x | x | n | x | x | n
[N-]=[N+]=Nc1ccc(C(=O)CSC[C@H](NC(=O)CC[C@H](N)C(=O)O)C(=O)NCC(=O)O)cc1 | u | x | x | x | 5µM | x
O=C(NCc1ccccc1CN1CCCC1)c1ccc(S(=O)(=O)Nc2ccccc2)cc1 | x | n | n | n | x | n
Cc1ccc(NC2=Nc3ccccc3CC2)cc1 | u | n | n | x | 7.94µM | n
Cc1nn(-c2ccccc2)c2c1C(O)CC(C)(C)C2 (stereo unspecified) | x | x | n | x | x | n
SMILES | Lassa entry inh | Vaccinia Venus | HCMV inh | VACV mCherry inh | Marburg entry inh | FMDV antiviral
CC(C)(C)Cc1c(-c2ccc(F)cc2)nc2ccc(Br)cn12 | x | n | -76 | n | x | n
Cc1ccc(COc2ccc(C)nc2[N+](=O)[O-])cc1 | u | n | n | n | u | n
COc1cc(C)nc(-c2csc(C)n2)n1 | x | x | -86.5 | x | x | n
Cc1nn(-c2ccccc2)c(Cl)c1CN(C(=O)CCl)c1cccc2ccccc12 | u | u | -98.6 | n | u | 28.2µM
CCCCC1CCC(C(=O)N(CC(C)C)c2c(N)n(CCCC)c(=O)[nH]c2=O)CC1 (stereo unspecified) | n | n | n | n | n | n
CCc1ccc(-c2[nH]c3c(c2-c2c(-n4cccc4)n(C)c(=O)n(C)c2=O)c(=O)n(C)c(=O)n3C)cc1 | n | n | n | n | n | n
Cn1c(-c2ccccc2)cnc1SCC(=O)N1CCCc2ccccc21 | n | n | u | n | n | n
